Pf growth 96h: inhibits malaria parasite growth, 96 h; P. falciparum luciferase reporter growth, 96 h; Potency, µM (doses to about 28.7 µM), for inactives: at the top dose activity change, negative = inhibition, hits mostly inhibitors; 320,000 compounds, 6.9% hits; AID 504834; also: potency is read from the fitted curve at half-maximal effect
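P. falciparum expressing integrated firefly luciferase grown in erythrocytes (2% hematocrit, 0.05% parasitemia final) with compounds for 96 hours at 37 C, 5% CO2. Growth inhibition read as loss of luminescence after adding luciferase detection reagent.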
Pf growth 48h: P. falciparum growth inhibition at 48 hours (one generation); P. falciparum luciferase growth in erythrocytes, 48 h; 310,000 compounds, 5.9% hits; Potency, µM (titrated, usually from 28.7 µM), inactives show at the highest dose activity change, negative = inhibition, usual class: inhibitors; also: potency is read from the fitted curve at half-maximal effect
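Compounds are pin-transferred into medium, infected erythrocytes (2% hematocrit, 0.1% parasitemia final) are added, and plates sit one parasite generation at 37 C in 5% CO2. Detection reagent is then added and luminescence measured.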
HCMV inh: blocks human cytomegalovirus replication | HFF cells, HCMV-luciferase reporter, 72 h; hits give low values | activity change, negative = inhibition, % at 57.5 µM | 410,000 compounds, 4.5% hits; in the data active = activity change below about -60%; inconclusive = no clear call, values can overlap the other calls; inactive = above about -39%
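Luciferase read-out from HCMV-luciferase-infected HFFs (MOI 1 PFU/cell) 72 h post infection at 37C; compounds added after 16 h cell attachment; activity normalized between buffer-only basal and Salinomycin (10uM) inhibitor controls.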
HCV inh: HCV inhibition | Huh7.5.1 HCVcc-Cre infection, luciferase reporter, 44 h | Potency, µM (series often up to 41.8 µM), for the others: at the highest dose activity change, negative = inhibition, hits mostly inhibitors | 340,000 compounds, 3.4% hits; also: potency is read from the fitted curve at half-maximal effect
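A cell-based infection assay in which seeded cells (1,000 per well) receive test compound after 4 h, are inoculated with HCVcc-Cre at approximately 0.5 moi, and are incubated 44 h before luminescence detection.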
Active calls of the source: *; ? = inconclusive; nt = no result given; [ ] = another dose, or the depositor's remark. This is a sample that favours compounds with a hit; in the whole collection about 13% have one here. Unless noted, calls follow the shape of the dose curve; as a rule, active = well fitted inhibition curve with a large enough effect; inconclusive = small, poorly fitted or top-dose-only effect, or another doubt; inactive = no such curve, though single readings can be large or run the other way. % is scaled to controls: 0 for no effect and ±100 for the full control effect.

SMILES | Pf growth 96h | Pf growth 48h | HCMV inh | HCV inh
COc1ccccc1CNC(=O)Cn1c(=O)nc(-c2ccccc2F)c2cc(Cl)ccc21 | nt | nt | -13.2 | nt
O=C(N[C@@H](Cc1ccccc1)C(=O)OCc1ccccc1)c1nc[nH]c1C(=O)NC(c1ccccc1)c1ccccc1 | 9.28µM* | 1.31µM* | -2.9 | -4.3%
O=C(Nc1cccc(Cl)c1)c1ccc2c(=O)n3c(nc2c1)CCCCC3 | ? | -24.5% | -26.2 | 8.91µM*
CCn1cc(C(=O)N[C@@H](CCSC)C(=O)NCCO)c(=O)c2cc3c(cc21)OCO3 | 6.57µM* | 8.28µM* | -35.3 | 14.3%
O=C(O)CCCCCCCCCCCNC(=O)NC12CC3CC(CC(C3)C1)C2 | 2.08µM* | 30.1% | -27.4 | 9.7%
COc1ccc(OCC(O)Cn2ccnc2C)cc1 (stereo unspecified) | ? | 9.3% | 10.7 | 5.3%
COC(=O)C1=C(C)N(Cc2ccccc2)C(=S)NC1c1ccc(Cl)cc1 (stereo unspecified) | nt | nt | -23.6 | nt
CCN1CC=C2C(C#N)=C(N)C(C#N)(C#N)C(CCc3ccccc3)C2C1 (stereo unspecified) | 10.4µM* | 10.4µM* | 57.7 | -2.1%
O=C1c2ccccc2C(=O)N1CCCCN(C(=O)c1ccc(Cl)s1)c1ccc(Cl)cc1 | 11.4% | 4.8% | -24.1 | ?
O=[N+]([O-])c1cc(Cl)c(O)c2ncccc12 | 10.4% | -6.3% | -97.5* | -14.8%
CC[C@H]1Nc2ccc(OC)cc2[C@@H](NS(C)(=O)=O)[C@@H]1C | nt | nt | 1.1 | nt
CCc1cccc(Nc2ncnc3onc(-c4ccc(F)cc4)c23)c1 | nt | nt | -31.5 | nt
CCOC(=O)N1CCC(n2c(=S)[nH]c3cc(OCC)c(OCC)cc3c2=O)CC1 | -7.7% | -7.9% | -76.7* | -28.9%
Cc1ccc(S(=O)(=O)N(C)C)cc1NC(=S)NC1CCCC(C)C1C (stereo unspecified) | ? | -24.9% | ? | ?
COc1ccc(CN2C[C@H](COCc3ccccc3)Oc3cccc(N4CCCC4)c3S2(=O)=O)cc1 | nt | nt | -17.9 | nt
CCC(=O)c1cn(CC(=O)Nc2c(C)cccc2C)c2ccccc12 | 160.0% | 32.1% | 11.4 | -7.5%
COc1ccc(NC(=O)c2cc(-c3cccnc3)nc3ccc(C)cc23)cc1OC | ? | ? | -16.7 | ?
CCOC(=O)c1ccc(NC(=O)Nc2c[nH]c(=O)[nH]c2=O)cc1 | nt | nt | -4.8 | nt
O=C(N/N=C/c1ccccn1)c1[nH]c2ccc([N+](=O)[O-])cc2c1-c1ccccc1 | -6.0% | ? | -13.1 | ?
CCCCN1CC(O)C(O)C(O)C1CO (stereo unspecified) | ? | 2.8% | nt | nt
CCn1c(C)nc2cc(C(=O)N/N=C/c3ccccc3)ccc21 | 158.9% | 203.8% | 55.9 | -1.1%
Cn1c(=O)c2c(nc(CN3CCN(C(=O)c4ccco4)CC3)n2Cc2ccccc2)n(C)c1=O | ? | 10.4µM* | 52.3 | 5.7%
Cc1ccc(CCNc2ncnc(Cl)c2N)cc1 | nt | nt | -83.9* | 1µM*
CC(C)CC(NC(=O)C1CCC(=O)N1C(=O)OCc1ccccc1)C(=O)NC(Cc1ccccc1)C(N)=O (stereo unspecified) | 6.9% | 10.4µM* | 2.8 | 25.8%
CCC(=O)Nc1ccccc1-c1nc2ccccc2n(C(CC)C(=O)Nc2cccc(C(C)=O)c2)c1=O (stereo unspecified) | nt | nt | 7.9 | nt
SMILES | Pf growth 96h | Pf growth 48h | HCMV inh | HCV inh
Cc1nc(-c2ccc(OCC(C)C)c(C#N)c2)sc1C(=O)O | nt | nt | 57.8 | nt
O=C(CCC1CCCCC1)NC1=NCCS1 | 10.4µM* | 71.2% | 3.1 | 28.1%
COc1ccc(C(=O)/C=C2/c3ccccc3CC(C)(C)N2C)cc1OC | 11.7µM* | -4.3% | 2.1 | 24.8%
Cc1nnc(N2CCN(c3ccccc3F)CC2)c2c1nnn2Cc1ccccc1Cl | nt | nt | -4.0 | nt
CCc1nn2c(=O)c(S(=O)(=O)Nc3ccc(Br)cc3F)c(C)nc2s1 | nt | nt | 0.1 | nt
COc1ccc(CNCC(O)(c2ccccc2)c2ccc(F)cc2)cc1 (stereo unspecified) | ? | 5.22µM* | ? | 7.9%
CCOc1ccc(NC(=O)Cn2nc(-c3ccccc3Cl)n(CC)c2=S)cc1 | ? | ? | -61.6* | ?
CC1=CC(C)(C)[N+](C)=CN1c1ccccc1 | 8.28µM* | ? | 17.7 | -5.1%
CCCCNCC(O)(c1ccc(Cl)cc1)c1ccc(Cl)cc1 | 2.33µM* | 13.1µM* | -24.5 | -26.0%
Cc1ccc(NC(=O)CCc2nnc3n(C)c(=O)c4sccc4n23)cc1C | nt | nt | 2.0 | nt
O=C(Nc1ccccc1C(=O)OCc1cc(=O)n2ccsc2n1)c1ccc(Cl)cc1 | nt | nt | 17.7 | nt
C[C@H](CO)N1C[C@H](C)[C@@H](CN(C)C(=O)Nc2ccc(C(F)(F)F)cc2)OCc2cn(nn2)CCCC1=O | nt | nt | -5.6 | nt
CC(=O)N1CCc2c(sc(NC(=O)c3ccc([N+](=O)[O-])o3)c2C(N)=O)C1 | nt | nt | -101.0* | nt
COc1cc(C2=NOC(C(=O)Nc3ccc4c(c3)OCO4)C2)cc(OC)c1OC (stereo unspecified) | 12.9% | 2.94µM* | -8.3 | -14.4%
COc1ccc2c(c1)c1c(c(=O)n(Cc3ccccc3)c(=O)n1CC(=O)NCc1ccccc1Cl)n2C | nt | nt | 12.6 | nt
O=C(C[C@@H]1C[C@@H]2c3cc(NC(=O)c4ccc5c(c4)OCO5)ccc3O[C@@H]2[C@@H](CO)O1)NCc1cccnc1 | nt | nt | -12.6 | nt
O=C(CN1C2CCCC1CC(NC(=O)C1CCCCC1)C2)NCc1ccc(F)cc1 (stereo unspecified) | ? | ? | -23.6 | ?
CC1=C(C(=O)NCCc2ccc(Cl)cc2)C2(CCCCC2)OC1=O | nt | nt | 0.0 | nt
O=C(NCCc1ccccc1)C(=O)c1c(-c2ccccc2)[nH]c2ccccc12 | 5.22µM* | -29.1% | -10.1 | ?
COc1ccc(OC)c(CNc2nc3ccccc3n2CCN2CCCCC2)c1 | nt | ? | -29.6 | 11.2µM*
CCOc1ccccc1NC(=O)C1CCCN(S(=O)(=O)c2cccs2)C1 (stereo unspecified) | nt | nt | -7.7 | nt
COc1cccc(Cn2c(NCc3ccc(C)cc3)nc3c2c(=O)n(C)c(=O)n3C)c1 | nt | nt | 3.8 | nt
CCOc1cc(/C=C/C(=O)c2ccc3c(c2)OCCO3)ccc1OCC(=O)N(C)C | ? | ? | -76.7* | ?
COc1ccc(N/C=C\C(=O)c2ccc(Br)cc2)cc1OC | 1.85µM* | 71.4% | -5.3 | 10.9%
CCc1ccc2nc(SCC(=O)N3CC(=O)Nc4ccccc43)c(C#N)cc2c1 | 11.7µM* | -6.6% | 39.9 | 4.47µM*
SMILES | Pf growth 96h | Pf growth 48h | HCMV inh | HCV inh
COc1cccc(-n2c(-c3ccco3)nc3c(cnn3-c3ccc(C)cc3)c2=O)c1 | nt | nt | -76.0* | nt
COc1ccc(-n2ncc3c(NCc4ccc5c(c4)OCO5)ncnc32)cc1 | 67.0% | 98.5% | 9.6 | -9.8%
CCOC(=O)COc1ccc([N+](=O)[O-])cc1-c1ccnc2cc(-c3ccc(Cl)cc3)nn12 | nt | nt | 23.9 | nt
CN(C)c1ccc(NC(=O)N2CCOCC2)cc1 | ? | 6.57µM* | 67.9 | 0.4%
Cc1ccc2c(=O)cc(C(=O)Nc3cccc(C(F)(F)F)c3)oc2c1C | nt | nt | 3.9 | nt
OC1CCCC1NCc1ccnc2cc(Cl)ccc12 (stereo unspecified) | nt | nt | -5.4 | 1.0%
